DT40 TDP1 CPT – growth inhibition of DT40 Tdp1-/-;hTDP1 cells with camptothecin (screen for TDP1 inhibitors). chicken DT40 Tdp1-/-;hTDP1 cells + 20 nM CPT, ATP luminescence, 48 h. Potency, µM (top dose mostly 46.2 µM), inactives show at the highest dose activity change, negative = growth inhibition, most hits filed as inhibitors. hit rate 12% among 420,000; note: potency is the fitted concentration of half-maximal effect; nearly all actives have a fitted effect of over 55% in size
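Chicken DT40 Tdp1-/- cells stably complemented with human TDP1 were seeded at 400 cells/well in medium containing 20 nM camptothecin, exposed to pin-transferred compounds, and grown at 37 °C for at least 48 hr. Viability was read as ATP luminescence.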
Gal4-VP16 FLuc – Gal4-VP16 reporter inhibition counter-screen. hit rate 3.5% among 310,000. Drosophila S2 Gal4-VP16 UAS-luciferase, luminescence, 20 h. Potency, µM (top dose mostly 53.6 µM), without a hit: top-dose activity, negative = inhibition, actives largely listed as inhibitors;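 note: Gal4-VP16 expression switched on by copper sulfate through the metallothionein promoter; potency is the fitted concentration of half-maximal effect; nearly all actives have a fitted effect of over 50% in size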
RORgamma inh – inhibitors of mouse ROR gamma transcriptional activity; P51450; Drosophila S2 Gal4-RORgamma UAS-luciferase reporter, 20 h; Potency, µM (series often up to 53.6 µM), for the others: top-dose activity change, negative = inhibition, actives largely listed as inhibitors; hit rate 5.4% among 310,000; note: potency is the fitted concentration of half-maximal effect; nearly all actives have a fitted effect of over 60% in size
Target sequence (P51450 whole entry, looked up, the tested form may be a part): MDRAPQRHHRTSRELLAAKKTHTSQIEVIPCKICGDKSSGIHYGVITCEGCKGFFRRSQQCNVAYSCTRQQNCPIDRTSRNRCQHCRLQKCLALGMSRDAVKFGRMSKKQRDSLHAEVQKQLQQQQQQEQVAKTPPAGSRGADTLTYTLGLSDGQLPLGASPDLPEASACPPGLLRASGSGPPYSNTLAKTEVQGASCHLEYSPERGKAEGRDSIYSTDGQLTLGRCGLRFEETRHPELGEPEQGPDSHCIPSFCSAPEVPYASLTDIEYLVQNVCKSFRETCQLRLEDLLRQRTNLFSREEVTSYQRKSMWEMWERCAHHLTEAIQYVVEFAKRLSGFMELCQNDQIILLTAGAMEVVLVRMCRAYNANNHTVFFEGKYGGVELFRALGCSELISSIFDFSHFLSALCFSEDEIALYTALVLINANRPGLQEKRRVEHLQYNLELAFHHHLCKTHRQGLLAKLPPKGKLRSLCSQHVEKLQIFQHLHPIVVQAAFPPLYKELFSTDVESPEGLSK
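Using a luciferase readout, inhibitors were identified by reduced reporter activity in Drosophila cells coexpressing a copper-inducible Gal4–ROR gamma fusion and UAS-driven Photinus luciferase, incubated 20 hr after 700 uM copper sulfate.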
IL1B secr inh – blocks inflammasome-driven IL-1 beta release | activity change, % at 57.5 µM | THP-1 LPS/ATP IL-1B secretion, AlphaLISA, 16 h; stronger effect = lower value | hit rate 4.7% among 360,000 | AID 743279; in the data active = activity change below about -50%; inconclusive = mostly about -30% to -49%
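THP-1 cells pretreated 1 hr with compounds (up to 57.5 uM final), then stimulated with LPS (250 ng/mL final) plus ATP (1.25 mM final); secreted IL-1B measured by AlphaLISA after 16 hr, decreased signal indicating inhibition.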
TDP1 cell noCPT – qHTS for Inhibitors of human tyrosyl-DNA phosphodiesterase 1 (TDP1): qHTS in cells in absence of CPT; DT40 Tdp1-/- hTDP1 cells, no CPT, ATP luminescence, 48 h; Potency, µM (series often up to 46.2 µM), for the others: at the highest dose activity change, negative = growth inhibition, actives largely listed as inhibitors; hit rate 15% among 420,000; AID 686978, 2013; note: potency is the fitted concentration of half-maximal effect; nearly all actives have a fitted effect of over 55% in size
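Growth kinetics read by CellTiter-Glo luminescence after ≥48 hr at 37 °C. Cells: DT40 Tdp1-/- stably carrying human TDP1, 400 per well, compound exposure in the absence of CPT (DMSO vehicle).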
ELG1 repair inh – blocks ELG1-dependent DNA repair in HEK293T cells | hit rate 2.3% among 330,000 | AID 504467 | HEK293T ELG1-luciferase reporter, luminescence, 16 h; DNA damage induced by 5-fluorouridine | Potency, µM (series often up to 46.1 µM), inactives show at the top dose activity change, negative = inhibition, most hits filed as inhibitors; note: potency is the fitted concentration of half-maximal effect; nearly all actives have a fitted effect of over 55% in size
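Quantitative HTS, concentration-response format. 2,000 cells/well co-treated with 5-fluorouridine and compound, 16 hr in 5% CO2 at 37 °C; ONE-Glo luminescence read after 30 min.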
An asterisk follows results filed as active; u = inconclusive; x = no result shown; [ ] = remark or other dose. Compounds with a hit are over-represented: about 21% of the library has one in this group of screens. Unless noted, calls come from the whole dose curve; as a rule, active = well fitted curve in the direction sought with a large enough effect; inconclusive = small, poorly fitted or top-dose-only effect, or another doubt; inactive = no such curve, though single readings can be large; an effect the other way counts as inactive or inconclusive. % is set by controls: 0 for no effect and ±100 for the full control effect.

SMILES	DT40 TDP1 CPT	Gal4-VP16 FLuc	RORgamma inh	IL1B secr inh	TDP1 cell noCPT	ELG1 repair inh
COc1cc(C2c3cc4c(cc3C(OC3OC5COC(c6cccs6)OC5C(O)C3O)C3COC(=O)C23)OCO4)cc(OC)c1O (stereo not drawn)	0.023µM*	u	u	15	0.026µM*	u
Clc1ccc2c(NCc3ccccc3)ccnc2c1	u	-22%	11%	-99*	10µM*	u
Cc1ccc(S(=O)(=O)NNc2ccccc2)cc1	-21%	-1%	1%	14	-1%	12%
Cc1ccc2c(c1)nnn2C1CCN(CC(=O)Nc2ccc3c(c2)OCCO3)CC1	5%	-5%	25%	-14	-8%	u
C=CCN1C(=O)/C(=N/n2cnnc2)c2ccccc21	5.8µM*	2%	1%	58	4.6µM*	u
Fc1ccc(NC2=NCCCCC2)cc1	3%	2%	-1%	7	-3%	10%
COc1ccc(S(=O)(=O)Nc2ccc(F)c(F)c2)cc1Cl	u	u	38%	11	-25%	2%
COCC(=O)N[C@H]1CC[C@@H](CC(=O)OC)O[C@@H]1CO	2%	x	x	35	4%	x
CN1/C(=C\C(=O)c2cccs2)C(C)(C)c2ccccc21	-11%	u	u	0	-11%	5%
CCOC(=O)C1CCN(C(=O)c2ccccc2NC(=O)c2ccc(Cl)cc2)CC1	u	2%	0%	33	23µM*	-15%
COc1ccc2nc(Nc3nc4cc5c(cc4s3)OCO5)sc2c1	u	11µM*	4.5µM*	38	7.3µM*	u
CC(C)(C)OC(=O)N1CCC(c2c(C(=O)NC3CCN(Cc4ccccc4)CC3)cnn2-c2cccc(F)c2)CC1	12µM*	x	x	x	9.2µM*	x
CCOC(=O)c1c(C)oc2c1c(CN1CCN(CCO)CC1)c(O)c1ccccc12	u	u	u	-98*	u	u
C[C@@H]1CN(Cc2ccc3c(c2)CN(C(=O)CCc2nc4ccc(F)cc4[nH]2)CCO3)C[C@H](C)O1	3%[9.04 µM]	x	x	x	-29%	x
O=C(Nc1ccc(S(=O)(=O)Nc2ncccn2)cc1)c1cccc(S(=O)(=O)N2CCOCC2)c1	-4%	-4%	-4%	8	u	-5%
COC(=O)c1ccc(C(NC(=O)OCc2ccccc2)/C(C)=C/[C@@H](C)C(=O)NCc2nn(-c3ccccc3)nc2C)cc1 (stereo partly drawn)	x	7%	33%	x	x	x
N#Cc1ccc(Nc2nc(-c3ccc(O)cc3O)cs2)cc1C(F)(F)F	13µM*	x	x	-101*	10µM*	u
COc1ccc2[nH]c3nc(SCc4nnc(-c5ccc(C)cc5)o4)nnc3c2c1	26µM*	19%	-1%	21	16µM*	-17%
C=CCn1cc(C(=O)OC)c(=O)c2cc(S(=O)(=O)N3CCC(C)CC3)ccc21	-18%	-4%	11µM*	-5	-5%	-11%
CCOC(=O)c1cc(-c2cccs2)nc2c1c(C)nn2-c1ccccn1	15µM*	7.1µM*	1.8µM*	-79*	15µM*	u
COc1ccc(C(C)(O)c2nc(-c3ccc(Cl)cc3)cs2)cc1 (stereo not drawn)	u	x	x	21	u	x
Cc1ccc(NC(=S)NCCN2CCOCC2)cc1C	-2%	-6%	11µM*	8	-8%	u
O=C(Nc1nc(-c2ccccn2)cs1)c1ccc(-c2ccccc2F)o1	5.8µM*	x	x	94	10µM*	-54%
Cn1c(SCC(=O)c2ccc3c(c2)OCO3)nnc1C1COc2ccccc2O1 (stereo not drawn)	21µM*	-6%	11%	7	16µM*	9%
Cn1c(=O)c2c(-c3ccccc3)n(CCCO)cc2n(C)c1=O	-11%	x	x	x	-22%	x
SMILES	DT40 TDP1 CPT	Gal4-VP16 FLuc	RORgamma inh	IL1B secr inh	TDP1 cell noCPT	ELG1 repair inh
Cc1ccc(N2CN(CCC3=CCCCC3)CNC2=S)cc1	u	6.3µM*	0.56µM*	0	u	u
CC(=O)NCCNC(=O)CCCc1nnc2n(C)c(=O)c3sccc3n12	6%	x	x	x	-8%	x
O=C1C(=Cc2cccc(O)c2O)SC(=S)N1CCCN1CCOCC1	13µM*	x	x	-2	15µM*	x
O[C@@H]1CN(CC2CCCCC2)[C@@H](c2ccc(Cl)cc2)C[C@H]1n1cc(-c2ccc(F)cc2)nn1	u	x	x	1	u	x
Fc1cccc(CO/N=C/c2c(-c3ccccc3)nc3ccc(Cl)cn23)c1	-6%	8%	5%	1	u	2%
CSCCC(NC(=O)c1ccccc1Cl)C(=O)Nc1cccc(S(=O)(=O)N2CCCC2)c1 (stereo not drawn)	u	x	x	0	u	1%
CCc1ccccc1NC(=O)CSC1=Nc2ccccc2C2=NC(Cc3ccccc3)C(=O)N12 (stereo not drawn)	16µM*	x	x	x	u	x
CCn1cc(C(=O)NCCc2ccc(OC)c(OC)c2)c(=O)c2cc(S(=O)(=O)N3CCOCC3)ccc21	u	-2%	35%	-18	18µM*	11%
CC(=O)Nc1ccc(NC(=O)C2c3ccccc3Oc3ccccc32)cc1	14%	-6%	-1%	-3	-2%	8%
Cc1ccc([N+](=O)[O-])c(OCCN2C(=O)NC(C)(C)C2=O)c1	1%	19%	34%	-4	-18%	4%
Cc1ccc(CN2CCN(Cc3c(C)nn(-c4ccc(F)cc4)c3C)CC2CCO)o1 (stereo not drawn)	-21%	5%	15%	18	-7%	4%
COc1ccc(C(C(=O)NC(C)(C)C)n2c(-c3ccc(-c4ccccc4)cc3)nc3ccccc32)cc1 (stereo not drawn)	u	x	x	8	13µM*	x
O=C(CS(=O)(=O)c1ccccc1)Nc1nc(-c2ccc(F)cc2)cs1	u	5%	44%	-22	u	u
CSc1ncc(CN2CCc3c([nH]c4ccccc34)C2c2cccc(O)c2)cn1 (stereo not drawn)	u	u	23%	7	26µM*	u
COc1cc(CN2C(=O)C(C)ON=C2c2ccccc2F)cc(OC)c1 (stereo not drawn)	u	x	x	26	u	x
CCOCCCNC(=O)c1ccc2c(=O)n(CCc3ccc(OC)c(OC)c3)c(=O)[nH]c2c1	6.5µM*	x	x	x	4.1µM*	x

High-throughput results from PubChem.
